{"source": "PubChem BioAssay (NCATS)", "note": "Records with an inconclusive call do not appear. A call without a number means that no potency is given here. Active and inactive are the calls of the source. The call rests on the fitted dose curve; in most records, active means well fitted cell-killing curve with a large enough effect; inconclusive means small, poorly fitted or top-dose-only effect; inactive means flat fitted curve, though single readings scatter. Potency means the concentration at half of the fitted maximal effect."}
{"assay": "Cell Viability - LYMP1-002 - Assay at 40 hr (AID 994); further: nearly all actives have a fitted effect of over 60% in size", "settings": "LYMP1-002 lymphoblastoid cell viability; series mostly up to 92.2 µM", "description": "NIH Chemical Genomics Center [NCGC]\nNIH Molecular Libraries Screening Centers Network [MLSCN]\nNational Institutes of Environmental Health Sciences [NIEHS]\nNational Toxicology Program [NTP]\nWe have developed a 1536-well cell-based assay for quantitative high throughput screening (qHTS) against a number of cell lines to determine in vitro cytotoxicity of small molecules. This particular assay uses a human lymphoblastoid cell line (LYMP1-002) purchased from Coriell Institute for Medical Research.\nNCGC Assay Protocol Summary:\nThe CellTiter-Glo luminescent cell viability assay (Promega) is a homogeneous method to measure the number of viable cells in culture. The end point readout of this assay is based on quantitation of intracellular ATP, an indicator of metabolic activity, using the luciferase reaction. Luciferase catalyzes the oxidation of beetle Luciferin to oxyluciferin and light in the presence of ATP. The luminescent signal is proportional to amount of ATP present.\nUsing the CellTiter-Glo luminescent cell viability assay, the amount of cellular ATP was measured in the lymphoblastoid cell line with complete culture medium following compound treatment for 40 hours. The assay was performed in opaque white Kalypsys 1536-well plates. In the screen, tetraoctylammonium bromide was used as positive control. Library compounds were measured for their ability to cause acute toxicity in the cell line, as reflected by a decrease in intracellular ATP levels, in a concentration-dependent manner. […] AC50 values were determined from concentration-response data modeled with the standard Hill equation.\nqHTS protocol for CellTiter Glo lymphoblastoid cellular assay\n[Step] [Parameter] [Value] [Description]\n1. Reagent; 5 uL; 2500 lymphoblastoid cells/well\n2. Time; 5 hr; 37 C incubation\n4. Controls; 23 nL; Tetraoctylammonium bromide 6.4pM to 92 uM\n5. Time; 40 hr; 37 C incubation\n6. Reagent; 5 uL; CellTiter Glo reagent\n7. Time; 30 min; Room Temperature\n8. Detection; Luminescence; Viewlux plate reader\nKeywords: cell viability, cytotoxicity, lymphoblastoid cell line, luminescence, NTPHTS, NTPHTS_NCGC, NIEHS, DSSTox, MLSMR, MLSCN, NIH Roadmap, qHTS, NCGC"}
{"smiles": "Nc1ccn([C@H]2CS[C@@H](CO)O2)c(=O)n1", "Potency": "inactive"}
{"smiles": "CC(O)CO", "note": "(centres undefined)", "Potency": "inactive"}
{"smiles": "O=CCCCC=O", "Potency": "inactive"}
{"smiles": "CCCCC/C=C\\C/C=C\\CCCCCCCC(=O)O", "Potency": "inactive"}
{"smiles": "O=S(=O)(O)O", "Potency": "inactive"}
{"smiles": "Cc1ccccc1", "Potency": "inactive"}
{"smiles": "CC1=C2[C@@H]([C@H](C)CC[C@H]2/C=C(\\C)C(=O)O)[C@H](O)C1", "Potency": "inactive"}
{"smiles": "CCOC(C)=O", "Potency": "inactive"}
{"smiles": "IC(I)I", "Potency": "inactive"}
{"smiles": "CC(C)=O", "Potency": "inactive"}
{"smiles": "CCCCCCCC/C=C\\CCCCCCCC(=O)O", "Potency": "inactive"}
{"smiles": "CCCCCCCC(=O)O", "Potency": "inactive"}
{"smiles": "CC(C)(C)NC(=O)[C@@H]1C[C@@H]2CCCC[C@@H]2CN1C[C@@H](O)[C@H](Cc1ccccc1)NC(=O)[C@H](CC(N)=O)NC(=O)c1ccc2ccccc2n1", "Potency": "50.1 µM (active)"}
{"smiles": "O=C(O)CCC(=O)C(=O)O", "Potency": "inactive"}
